Results on three molecules are retold here after PubChem BioAssay AID651871 (Sanford-Burnham Center for Chemical Genomics, 2012).

Where “and” joins values, the source holds several entries; their conditions need not be identical. Identical values can stand only once.

This experiment concerns HL-1. Briefly: protection of cardiomyocytes from stress damage, SAR follow-up, cell-based, panel, H9c2 and HL-1, ATP luminescence, set 2 (AID 651871).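 Note: cells exposed to stressor for 2 h before ATP readout; reference of the scale not given here.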 Particulars: H9c2/HL-1 cardiomyocytes, 2-deoxyglucose stress, with 2-deoxyglucose, run 11, at 79 µM (top of the series).
In the case of `CCOC(=O)c1cccc(NC(=O)CNC(=O)c2cc(-c3cc(OC)c(OC)c(OC)c3)nc3ccccc23)c1`, the activity (protection/inhibition) is 66.5%. In the case of `COc1ccc2nc(-c3cc(OC)c(OC)c(OC)c3)cc(C(=O)NCC(=O)Nc3ccc(C(C)=O)cc3)c2c1`, the activity (protection/inhibition) was 89%. As for `COc1ccc2c(c1OC)C(=O)N1c3ccccc3C(=O)N(Cc3cccc(Cl)c3Cl)C21` (stereo not drawn), the figure is 42.6% and -9.56%.
